Calls of active or inactive are those of the source. Rule for the calls: active = hit-call score of the fitted dose curve at least 0.9, where 1 is the maximum; inactive = score below 0.9.
Target: Hepatocyte nuclear factor 3-beta (Homo sapiens) (UniProt Q9Y261)
Sequence (Q9Y261 whole entry, looked up): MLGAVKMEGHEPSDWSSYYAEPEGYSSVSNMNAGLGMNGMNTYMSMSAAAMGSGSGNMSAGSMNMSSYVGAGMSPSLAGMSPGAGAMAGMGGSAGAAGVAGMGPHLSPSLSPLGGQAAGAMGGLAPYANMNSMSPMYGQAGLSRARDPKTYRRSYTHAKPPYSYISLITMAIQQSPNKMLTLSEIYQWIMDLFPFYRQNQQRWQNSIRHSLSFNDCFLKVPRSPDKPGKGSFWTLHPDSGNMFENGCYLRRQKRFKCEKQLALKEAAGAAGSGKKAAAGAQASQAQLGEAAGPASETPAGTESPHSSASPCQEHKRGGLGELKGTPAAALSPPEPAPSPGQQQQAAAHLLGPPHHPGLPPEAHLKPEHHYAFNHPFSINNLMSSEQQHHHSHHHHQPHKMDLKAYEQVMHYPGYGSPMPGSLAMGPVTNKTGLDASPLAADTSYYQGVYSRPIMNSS
Assay: ATG_FoxA2_CIS: Attagene CIS-FACTORIAL HepG2 Assay for human Forkhead box A2 (FOXA2) (AID 2282942)
Settings: HepG2 cis-reporter transcription factor activity, 24 h; actives raise or lower the signal
Outline: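 Endogenous transcription factor activity was read in HepG2 cells carrying transiently transfected cis-promoter reporter units. After 24 h dosing, reporter mRNA was quantified by RT-PCR and capillary electrophoresis, and values fitted bidirectionally versus DMSO.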
With `O=C(O)CC(O)C(=O)O` (stereo not drawn) the outcome was “inactive”.
With `CC(C)=CCCC(C)=CC=O` the outcome was “inactive”.
In the case of `C=CC(=C)CCC=C(C)C`, the outcome is reported as “inactive”.
With `CC[C@H]1OC(=O)[C@H](C)[C@@H](O[C@H]2C[C@@](C)(OC)[C@@H](O)[C@H](C)O2)[C@H](C)[C@@H](O[C@@H]2O[C@H](C)C[C@H](N(C)C)[C@H]2O)[C@](C)(O)C[C@@H](C)C(=O)[C@H](C)[C@@H](O)[C@]1(C)O` the outcome was “inactive”.
With `O=C1CCC(N2C(=O)c3ccccc3C2=O)C(=O)N1` (stereo not drawn) the outcome was “inactive”.
For `C[C@](N)(Cc1ccc(O)c(O)c1)C(=O)O`, the outcome was “inactive”.
For `Nc1cccc(N)c1`, the outcome was “inactive”.
For `Cn1c(=O)c2c(ncn2C)n(C)c1=O`, the outcome was “inactive”.
In the case of `Nc1nc2ncc(CNc3ccc(C(=O)N[C@@H](CCC(=O)O)C(=O)O)cc3)nc2c(=O)[nH]1`, the outcome is reported as “inactive”.
With `CC(=O)OCCC(C)C` the outcome was “inactive”.
For `O=P(OC(CCl)CCl)(OC(CCl)CCl)OC(CCl)CCl`, the outcome was “inactive”.
For `CCCC(=O)OCC`, the outcome was “inactive”.
With `COc1cccc(-c2ccc(/C=C\CN3CCCCCC3)cc2Cl)c1` the outcome was “inactive”.
With `O=C(OC[C@H]1O[C@@H](OC(=O)c2cc(O)c(O)c(OC(=O)c3cc(O)c(O)c(O)c3)c2)[C@H](OC(=O)c2cc(O)c(O)c(OC(=O)c3cc(O)c(O)c(O)c3)c2)[C@@H](OC(=O)c2cc(O)c(O)c(OC(=O)c3cc(O)c(O)c(O)c3)c2)[C@@H]1OC(=O)c1cc(O)c(O)c(OC(=O)c2cc(O)c(O)c(O)c2)c1)c1cc(O)c(O)c(OC(=O)c2cc(O)c(O)c(O)c2)c1` the outcome was “inactive”.
For `CCOCCOCCOCCO`, the outcome was “inactive”.
In the case of `O=C(O)c1cccc(N(Cc2cccnc2)c2ccc(OC(F)F)c(OC(F)F)c2)c1`, the outcome is reported as “inactive”.
For `Cn1c(=O)cc(Oc2ccc(F)cc2F)c2cnc(NCC(C)(C)O)nc21`, the outcome was “inactive”.
In the case of `CC(C)CC(C)(O)C#CC(C)(O)CC(C)C` (stereo not drawn), the outcome is reported as “inactive”.
For `CC(C)=CCC/C(C)=C\CO`, the outcome was “inactive”.
With `Cc1ccc(S(=O)(=O)O)cc1C` the outcome was “inactive”.
For `CC(=O)c1ccc2c(c1)[C@H](NC(=O)c1ccc(F)cc1)[C@@H](O)C(C)(C)O2`, the outcome was “inactive”.
With `C=CCCCCCCCCC(=O)O` the outcome was “inactive”.
With `O=C(O)c1cccc(Oc2ccccc2)c1` the outcome was “inactive”.
For `C1N2CN3CN1CN(C2)C3`, the outcome was “inactive”.
In the case of `CC1=CC(=O)CC(C)(C)C1`, the outcome is reported as “inactive”.
With `CNS(=O)(=O)c1cc(C(=O)N2CCC(CCN3C4CCC3CC(n3c(C)nc5ccccc53)C4)(c3cccc(F)c3)CC2)c(Cl)cc1F` (stereo not drawn) the outcome was “inactive”.
For `O=C(O)CCN(C1(C(=O)NO)CCCC1)S(=O)(=O)c1ccc(Oc2ccc(F)cc2)cc1`, the outcome was “inactive”.
In the case of `On1ccccc1=S`, the outcome is reported as “inactive”.
With `CCn1nc(Cc2ccccc2)cc1C1CCN(C[C@H]2C[C@H](N(C)[C@@H](C(=O)O)C(C)C)C[C@@H]2c2cccc(F)c2)CC1` the outcome was “inactive”.

Tested on: not listed separately
Assay: ATG_FoxO_CIS: Attagene CIS-FACTORIAL HepG2 Assay for human Forkhead box O (FoxO) (AID 2282943)
Settings: HepG2 Attagene cis-reporter, FoxO element, mRNA; actives raise or lower the signal
Outline: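 HepG2, transient MRTU transfection (cis element, endogenous TFs). Dose 24 h. TriZol RNA → oligo(dT) RT → PCR → 6-FAM primer extension → HpaI cut → CE. Gain/loss vs DMSO.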
For `O=C(O)CC(O)C(=O)O` (stereo not drawn), the outcome was “inactive”.
In the case of `CC(C)=CCCC(C)=CC=O`, the outcome is reported as “inactive”.
In the case of `C=CC(=C)CCC=C(C)C`, the outcome is reported as “inactive”.
In the case of `CC[C@H]1OC(=O)[C@H](C)[C@@H](O[C@H]2C[C@@](C)(OC)[C@@H](O)[C@H](C)O2)[C@H](C)[C@@H](O[C@@H]2O[C@H](C)C[C@H](N(C)C)[C@H]2O)[C@](C)(O)C[C@@H](C)C(=O)[C@H](C)[C@@H](O)[C@]1(C)O`, the outcome is reported as “inactive”.
With `O=C1CCC(N2C(=O)c3ccccc3C2=O)C(=O)N1` (stereo not drawn) the outcome was “inactive”.
In the case of `C[C@](N)(Cc1ccc(O)c(O)c1)C(=O)O`, the outcome is reported as “inactive”.
With `Nc1cccc(N)c1` the outcome was “inactive”.
With `Cn1c(=O)c2c(ncn2C)n(C)c1=O` the outcome was “inactive”.
With `Nc1nc2ncc(CNc3ccc(C(=O)N[C@@H](CCC(=O)O)C(=O)O)cc3)nc2c(=O)[nH]1` the outcome was “inactive”.
With `CC(=O)OCCC(C)C` the outcome was “inactive”.
For `O=P(OC(CCl)CCl)(OC(CCl)CCl)OC(CCl)CCl`, the AC50 was 169 µM (active).
With `CCCC(=O)OCC` the outcome was “inactive”.
For `COc1cccc(-c2ccc(/C=C\CN3CCCCCC3)cc2Cl)c1`, the outcome was “inactive”.
With `O=C(OC[C@H]1O[C@@H](OC(=O)c2cc(O)c(O)c(OC(=O)c3cc(O)c(O)c(O)c3)c2)[C@H](OC(=O)c2cc(O)c(O)c(OC(=O)c3cc(O)c(O)c(O)c3)c2)[C@@H](OC(=O)c2cc(O)c(O)c(OC(=O)c3cc(O)c(O)c(O)c3)c2)[C@@H]1OC(=O)c1cc(O)c(O)c(OC(=O)c2cc(O)c(O)c(O)c2)c1)c1cc(O)c(O)c(OC(=O)c2cc(O)c(O)c(O)c2)c1` the outcome was “inactive”.
For `CCOCCOCCOCCO`, the outcome was “inactive”.
For `O=C(O)c1cccc(N(Cc2cccnc2)c2ccc(OC(F)F)c(OC(F)F)c2)c1`, the outcome was “inactive”.
In the case of `Cn1c(=O)cc(Oc2ccc(F)cc2F)c2cnc(NCC(C)(C)O)nc21`, the outcome is reported as “inactive”.
In the case of `CC(C)CC(C)(O)C#CC(C)(O)CC(C)C` (stereo not drawn), the outcome is reported as “inactive”.
With `CC(C)=CCC/C(C)=C\CO` the outcome was “inactive”.
For `Cc1ccc(S(=O)(=O)O)cc1C`, the outcome was “inactive”.
For `CC(=O)c1ccc2c(c1)[C@H](NC(=O)c1ccc(F)cc1)[C@@H](O)C(C)(C)O2`, the outcome was “inactive”.
With `C=CCCCCCCCCC(=O)O` the outcome was “inactive”.
For `O=C(O)c1cccc(Oc2ccccc2)c1`, the outcome was “inactive”.
With `C1N2CN3CN1CN(C2)C3` the outcome was “inactive”.
For `CC1=CC(=O)CC(C)(C)C1`, the outcome was “inactive”.
With `CNS(=O)(=O)c1cc(C(=O)N2CCC(CCN3C4CCC3CC(n3c(C)nc5ccccc53)C4)(c3cccc(F)c3)CC2)c(Cl)cc1F` (stereo not drawn) the outcome was “inactive”.
For `O=C(O)CCN(C1(C(=O)NO)CCCC1)S(=O)(=O)c1ccc(Oc2ccc(F)cc2)cc1`, the outcome was “inactive”.
With `On1ccccc1=S` the outcome was “inactive”.
For `CCn1nc(Cc2ccccc2)cc1C1CCN(C[C@H]2C[C@H](N(C)[C@@H](C(=O)O)C(C)C)C[C@@H]2c2cccc(F)c2)CC1`, the outcome was “inactive”.
